Source: PubChem BioAssay AID602388 (National Center for Advancing Translational Sciences (NCATS), 2012)
This is one part of the list. Records with an inconclusive call do not appear. The source made the active and inactive calls. The call rests on the fitted dose curve; in most records, active means well fitted inhibition curve with a large enough effect; inconclusive means small, poorly fitted or top-dose-only effect; inactive means flat fitted curve, though single readings scatter.

The compounds below were run against Regulator of G-protein signaling 4 (Homo sapiens) (UniProt P49798) (assay: qHTS for Inhibitors of Regulator of G Protein Signaling(RGS) 4: Hit Validation). Conditions: RGS4 GAP activity, Transcreener GDP fluorescence polarization.
Text: G-protein-coupled receptors (GPCRs) are well-established targets for drug discovery and development. Members of the "regulator of G-protein signaling" (RGS)-protein superfamily have recently emerged as critical modulators of specific GPCR signaling pathways. […] Combining specific RGS domain inhibitors with existing GPCR agonists should potentiate cellular responses and could also increase the specificity of action of existing therapeutics. Small molecule modulators of RGS domain activity should also have clinical utility in inhibiting or potentiating the actions of endogenous GPCR agonists. In particular, the diversity of RGS proteins with highly localized and dynamically regulated distributions in the human brain makes this family of proteins attractive targets for pharmacotherapy of central nervous system (CNS) disorders such as Parkinson's disease, schizophrenia, and anxiety. […] This assay was used to screen the NIH Molecular Libraries Small Molecule Repository (MLSMR) in order to identify a small molecule that inhibits RGS4. NIH Chemical Genomics Center [NCGC] NIH Molecular Libraries Probe Centers Network [MLPCN] MLPCN Grant: DA030555 Assay Submitter (PI): David Siderovski, University of North Carolina Chapel Hill (School of Medicine)
Two microliters of 500nM (2x working concentration) is dispensed into black medium-binding solid-bottom Kalypsys plates. Then with the Kalypsys pintool 23nl of control and compounds are transferred; the control compound is […] CCG-4986 (working concentration). […] An initial fluorescent polarization read (620 nm/688 nm) is performed on the Envision before the plate is incubated for 90 minutes at 30 deg C at a relative humidity of 80%. The plate is once more centrifuged at 1000 RPM for 15 seconds and another Envision fluorescent polarization (620 nm/688 nm) read is carried out.

Regulator of G-protein signaling 4 (Homo sapiens), sequence (P49798 whole entry, looked up, the tested form may be a part): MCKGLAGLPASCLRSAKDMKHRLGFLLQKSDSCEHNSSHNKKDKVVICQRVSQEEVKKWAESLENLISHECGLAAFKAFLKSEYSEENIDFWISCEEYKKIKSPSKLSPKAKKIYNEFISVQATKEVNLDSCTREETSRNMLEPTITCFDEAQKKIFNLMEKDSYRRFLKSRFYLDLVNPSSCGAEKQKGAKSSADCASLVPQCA

Potency, active:
O=C(Nc1nc(-c2ccncc2)cs1)C1COc2ccccc2O1 (stereo not drawn) 5.32 µM, Cc1ccc(-c2nc3ccccn3c2Nc2c(C)cccc2C)o1 10.6 µM, Cc1ccc(-n2nc(-c3ccco3)cc2C(=O)NCc2cccnc2)cc1 6.7 µM
